Measurements published in PubChem BioAssay (Tox21).
“And” between values parts separate entries of the source, which are not always exact repeats. Equal values may be shown once. Records with an inconclusive call do not appear. The source made the active and inactive calls. The call rests on the fitted dose curve; in most records, active means well fitted curve in the direction sought with a large enough effect in the repeat runs; inconclusive means weak or mixed curves; inactive means no such curve, though single readings can be large; an effect the other way counts as inactive or inconclusive.

Key:
[1] = qHTS RealTime-Glo MT Cell Viability Assay in HEK293 cells - 40 hour (AID 1224874); settings: RealTime-Glo luminescence; max response: hits give low values; further: nearly all actives have a fitted effect of over 50% in size; further: potency means the concentration at half of the fitted maximal effect
Procedure, shortened: (§1)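 Cells were seeded together with NanoLuc luciferase and a prosubstrate that viable cells reduce to a luciferase substrate. After a 5 h incubation at 37 C/5% CO2, compounds were added and luminescence was measured repeatedly during 40 h of treatment.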

[2] = A CellTox Green Cytotoxicity Assay to monitor cytotoxicity in HEK293 cells - 24 hour (AID 1224875); further: series mostly up to about 77 µM; nearly all actives have a fitted effect of over 45% in size
Procedure, shortened: (§2)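 Nonlytic real-time cytotoxicity: HEK293 + CellTox Green reagent plated, 5 h preincubation, pintool compound addition (23 nL in DMSO), 37 C for 40 h, fluorescence measured at successive time points.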

[3] = A CellTox Green Cytotoxicity Assay to monitor cytotoxicity in HepG2 cells - 16 hour (AID 1224876); further: nearly all actives have a fitted effect of over 45% in size
Procedure, shortened: (§3)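 Read-out is fluorescence of a cyanine dye excluded from live cells that stains DNA of dead HepG2 cells, with signal proportional to cytotoxicity. Plates were read at 0, 8, 16, 24, 32 and 40 h after compound addition.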

[4] = qHTS RealTime-Glo MT Cell Viability Assay in HepG2 cells - 32 hour (AID 1224877); further: nearly all actives have a fitted effect of over 55% in size
Procedure, shortened: (§4)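 Cells + NanoLuc/prosubstrate dispensed (600 cells/well) → 5 h at 37 C/5% CO2 → compounds in DMSO transferred → 40 h incubation at 37 C, luminescence read at 0, 8, 16, 24, 32, 40 h.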

[5] = A CellTox Green Cytotoxicity Assay to monitor cytotoxicity in HepG2 cells - 24 hour (AID 1224878); further: nearly all actives have a fitted effect of over 45% in size
Procedure, shortened: as §3

[6] = A CellTox Green Cytotoxicity Assay to monitor cytotoxicity in HepG2 cells - 40 hour (AID 1224879); further: nearly all actives have a fitted effect of over 40% in size
Procedure, shortened: as §3

[7] = A CellTox Green Cytotoxicity Assay to monitor cytotoxicity in HEK293 cells - 32 hour (AID 1224881); further: nearly all actives have a fitted effect of over 40% in size
Procedure, shortened: as §2

[8] = A CellTox Green Cytotoxicity Assay to monitor cytotoxicity in HepG2 cells - 0 hour (AID 1224882); further: nearly all actives have a fitted effect of over 35% in size
Procedure, shortened: as §3

[9] = A CellTox Green Cytotoxicity Assay to monitor cytotoxicity in HEK293 cells - 8 hour (AID 1224884); further: nearly all actives have a fitted effect of over 35% in size
Procedure, shortened: as §2

[10] = qHTS RealTime-Glo MT Cell Viability Assay in HepG2 cells - 16 hour (AID 1224885); further: nearly all actives have a fitted effect of over 50% in size
Procedure, shortened: as §4

[11] = qHTS RealTime-Glo MT Cell Viability Assay in HEK293 cells - 24 hour (AID 1224886); further: nearly all actives have a fitted effect of over 50% in size; further: potency means the concentration at half of the fitted maximal effect
Procedure, shortened: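 Tox21 10K qHTS, HEK293, 600 cells/well, RealTime-Glo reagent co-dispensed with cells; 5 h preincubation, compound by pintool, 37 C, luminescence at 0–40 h.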

[12] = qHTS RealTime-Glo MT Cell Viability Assay in HEK293 cells - 8 hour (AID 1224887); further: top concentration of the series differs between compounds; nearly all actives have a fitted effect of over 50% in size
Procedure, shortened: as §1

[13] = qHTS RealTime-Glo MT Cell Viability Assay in HepG2 cells - 0 hour (AID 1224889); further: nearly all actives have a fitted effect of over 50% in size
Procedure, shortened: as §4

[14] = A CellTox Green Cytotoxicity Assay to monitor cytotoxicity in HepG2 cells - 8 hour (AID 1224890); further: nearly all actives have a fitted effect of over 45% in size
Procedure, shortened: as §3

[15] = qHTS assay to identify small molecule antagonists of the estrogen receptor alpha (ER-alpha) signaling pathway using the BG1 cell line in the presence of 0.1 nM 17-beta-estradiol - cell viability counter screen (AID 1259241); further: nearly all actives have a fitted effect of over 40% in size
Procedure, shortened: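 Following 5 days in phenol red-free medium with charcoal-stripped serum, VM7Luc4E2 cells received test compounds alongside 0.1 nM 17beta-estradiol (final) at 37C for 22 hr. Live cells were then quantified via protease-substrate fluorescence.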

[16] = qHTS assay to identify small molecule antagonists of the androgen receptor (AR) signaling pathway using the MDA cell line in the presence of 0.5 nM R1881 - cell viability counter screen (AID 1259242); further: nearly all actives have a fitted effect of over 45% in size
Procedure, shortened: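 Counter screen for cytotoxicity run in the same wells as the AR antagonist reporter screen: MDA-kb2 cells were treated 16 hr with test compounds and 0.5 nM R1881, then live-cell protease activity was measured by fluorescence.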

[17] = A CellTox Green Cytotoxicity Assay to monitor cytotoxicity in HEK293 cells - 16 hour (AID 1224888); further: nearly all actives have a fitted effect of over 35% in size
Procedure, shortened: as §2

[18] = qHTS RealTime-Glo MT Cell Viability Assay in HEK293 cells - 0 hour (AID 1224880)
Procedure, shortened: as §1

[19] = A CellTox Green Cytotoxicity Assay to monitor cytotoxicity in HepG2 cells - 32 hour (AID 1224883); further: nearly all actives have a fitted effect of over 50% in size
Procedure, shortened: as §3

[20] = molecular target: Androgen receptor (Homo sapiens) (UniProt P10275); test: qHTS assay to identify small molecule antagonists of the androgen receptor (AR) signaling pathway using the MDA cell line in the presence of 0.5 nM R1881 (AID 1259243); further: nearly all actives have a fitted effect of over 50% in size
Procedure, shortened: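 Luciferase luminescence is the read-out: compounds are tested for suppressing 0.5 nM R1881-driven MMTV reporter activity in MDA-kb2 cells after 16 hr at 37C.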
On the % scale 0 is the no-effect control and ±100 the full control effect.

Sequence of Androgen receptor (Homo sapiens) (P10275 whole entry, looked up): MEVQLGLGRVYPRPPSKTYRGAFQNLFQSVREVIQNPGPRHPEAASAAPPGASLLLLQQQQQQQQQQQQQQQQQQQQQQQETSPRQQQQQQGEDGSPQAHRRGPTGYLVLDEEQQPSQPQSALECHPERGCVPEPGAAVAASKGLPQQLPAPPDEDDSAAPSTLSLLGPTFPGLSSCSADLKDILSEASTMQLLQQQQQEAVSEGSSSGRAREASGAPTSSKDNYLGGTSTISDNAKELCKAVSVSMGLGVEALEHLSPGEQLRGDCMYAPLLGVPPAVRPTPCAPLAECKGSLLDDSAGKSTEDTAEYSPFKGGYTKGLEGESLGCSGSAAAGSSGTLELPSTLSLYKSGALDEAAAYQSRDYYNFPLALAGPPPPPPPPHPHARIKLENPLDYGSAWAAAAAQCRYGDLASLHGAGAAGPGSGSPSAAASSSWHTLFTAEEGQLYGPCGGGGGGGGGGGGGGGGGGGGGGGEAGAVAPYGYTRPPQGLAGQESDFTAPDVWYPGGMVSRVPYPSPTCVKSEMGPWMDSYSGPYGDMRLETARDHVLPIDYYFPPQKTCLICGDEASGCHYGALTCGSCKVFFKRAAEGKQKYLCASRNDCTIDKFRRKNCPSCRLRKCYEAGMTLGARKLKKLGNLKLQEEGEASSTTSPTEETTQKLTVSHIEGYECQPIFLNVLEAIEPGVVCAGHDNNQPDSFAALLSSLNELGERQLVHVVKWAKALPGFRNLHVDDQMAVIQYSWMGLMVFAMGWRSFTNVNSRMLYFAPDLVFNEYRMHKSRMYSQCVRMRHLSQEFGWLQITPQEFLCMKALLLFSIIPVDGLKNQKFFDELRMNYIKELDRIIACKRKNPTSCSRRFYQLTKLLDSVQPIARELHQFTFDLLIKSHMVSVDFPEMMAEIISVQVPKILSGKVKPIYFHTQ

CN(C)N=O
inactive: max response [1] 7.51% and -1.45% | Potency [2] | Potency [3] | outcome [4] | Potency [5] | Potency [6] | Potency [7] | Potency [8] | Potency [9] | outcome [10] | Potency [11] | outcome [12] | outcome [13] | Potency [14] | Potency [15] | outcome [16]

CC(C)(C)OOC(C)(C)C
inactive: max response [1] 1.79% and 12.3% | Potency [2] | Potency [3] | outcome [4] | Potency [5] | Potency [6] | Potency [7] | Potency [8] | Potency [9] | outcome [10] | Potency [11] | outcome [12] | Potency [17] | outcome [13] | Potency [14] | Potency [15] | outcome [16]

CC(C)(C)C(O)(CCc1ccc(Cl)cc1)Cn1cncn1 (configuration not stated)
active: Potency [1] 44.2 µM and 54.9 µM | Potency [11] 49.6 µM and 54.9 µM
inactive: Potency [2] | Potency [3] | outcome [4] | Potency [7] | Potency [8] | Potency [9] | outcome [10] | Potency [17] | outcome [13] | Potency [14] | Potency [15] | outcome [16]

c1ccc(OP(Oc2ccccc2)Oc2ccccc2)cc1
inactive: max response [1] 4.65% and 9.76% | Potency [2] | Potency [3] | outcome [4] | Potency [5] | Potency [6] | Potency [7] | Potency [8] | Potency [9] | outcome [10] | Potency [11] | outcome [12] | Potency [17] | outcome [13] | Potency [14] | Potency [15] | outcome [16]

CCN(CC)c1ccccc1
inactive: max response [1] 8.36% and 18.4% | Potency [2] | Potency [3] | Potency [5] | Potency [6] | outcome [18] | Potency [7] | Potency [8] | Potency [19] | Potency [9] | Potency [11] | outcome [12] | Potency [17] | outcome [13] | Potency [14] | Potency [15] | outcome [16] | Potency [20]

Nc1c(Cl)c(Cl)nc(C(=O)O)c1Cl
inactive: max response [1] 19.5% and -5.11% and 22.8% | Potency [2] | Potency [3] | outcome [4] | Potency [5] | Potency [6] | Potency [7] | Potency [8] | Potency [19] | Potency [9] | Potency [11] | outcome [12] | Potency [17] | outcome [13] | Potency [14] | Potency [15] | outcome [16]

O=c1[nH]c(=O)[nH]c(=O)[nH]1
inactive: max response [1] 1.39% and 0.958% | Potency [2] | Potency [3] | outcome [4] | Potency [5] | Potency [6] | Potency [7] | Potency [8] | Potency [19] | Potency [9] | Potency [11] | outcome [12] | outcome [13] | Potency [15] | outcome [16] | Potency [20]

Nc1ccc(Oc2ccc(N)cc2)cc1
inactive: max response [1] -6.06% and -21.5% | Potency [2] | Potency [3] | outcome [4] | Potency [5] | Potency [6] | Potency [7] | Potency [8] | Potency [19] | Potency [9] | Potency [11] | outcome [12] | Potency [17] | outcome [13] | Potency [14] | Potency [15] | outcome [16]

CN1C(=O)CN=C(c2ccccc2)c2cc(Cl)ccc21
inactive: max response [1] -22% | Potency [2] | Potency [3] | Potency [5] | Potency [6] | outcome [18] | Potency [7] | Potency [8] | Potency [19] | Potency [9] | Potency [11] | outcome [12] | Potency [17] | outcome [13] | Potency [15] | outcome [16]

Nc1ccc(Br)cc1
inactive: max response [1] -1.58% and -21.4% | Potency [2] | Potency [3] | Potency [5] | Potency [6] | outcome [18] | Potency [7] | Potency [8] | Potency [19] | Potency [9] | outcome [10] | Potency [11] | outcome [12] | outcome [13] | Potency [14] | Potency [15] | outcome [16]

CN(N=O)c1ccccc1
inactive: max response [1] 9.26% and 4.33% | Potency [2] | Potency [3] | outcome [4] | Potency [5] | Potency [6] | Potency [7] | Potency [8] | Potency [9] | outcome [10] | Potency [11] | outcome [12] | outcome [13] | Potency [14] | Potency [15] | outcome [16]

O=C(O)c1ccccn1
inactive: max response [1] -2.82% and 14.7% | Potency [2] | Potency [3] | outcome [4] | Potency [5] | Potency [6] | outcome [18] | Potency [7] | Potency [8] | Potency [9] | Potency [11] | outcome [12] | Potency [17] | outcome [13] | Potency [15] | outcome [16]

O=c1[nH]c2ccccc2c(=O)o1
inactive: max response [1] -0.172% | Potency [2] | Potency [3] | outcome [4] | Potency [5] | Potency [6] | Potency [7] | Potency [8] | Potency [19] | Potency [9] | outcome [10] | Potency [11] | outcome [12] | outcome [13] | Potency [15] | outcome [16]

Cc1ccc(N)cc1N
inactive: max response [1] 14.6% | Potency [2] | Potency [3] | Potency [5] | Potency [6] | outcome [18] | Potency [7] | Potency [8] | Potency [19] | Potency [9] | outcome [10] | Potency [11] | outcome [12] | Potency [17] | outcome [13] | Potency [14] | Potency [15] | outcome [16]

CCOP(=S)(OCC)Oc1cnc2ccccc2n1
inactive: max response [1] 0.949% | Potency [2] | Potency [3] | outcome [4] | Potency [5] | Potency [6] | outcome [18] | Potency [7] | Potency [8] | Potency [9] | Potency [11] | outcome [12] | Potency [17] | outcome [13] | Potency [15] | outcome [16]
